# HBB splice mod: qHTS Assay for Modulators of Hemoglobin Beta Chain Splicing; HBB splicing reporter cell assay, activation; EGFP reporter with mutant IVS2-654 intron; response scale: normalised to 500 nM splice-correcting PNA; Potency, µM (titrated, usually from 46.1 µM), inactives show at the top dose activation, most hits filed as activators; 65,000 tested, 0.06% active; AID 925, 2007; further: potency means the concentration at half of the fitted maximal effect; 0% is about no effect
#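 Compounds were applied for 2 days to HeLa EGFP-654 cells, 500/well in Optimem with 2% FCS. The reporter's EGFP is disrupted by mis-splicing of beta-globin intron IVS2-654. Readout: summed well GFP fluorescence from 488 nm laser scanning; reference was 500 nM antisense […] 654 PNA.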
# Imprint erasure: qHTS Assay for Compounds that Induce Erasure of Genomic Imprints | Potency, µM (titrated, usually from 60.7 µM), for the others: top-dose activity change, positive = activation, actives largely listed as activators | mouse ES Peg3-LacZ reporter, beta-gal luminescence, 40 h | 110,000 tested, 0.02% active; further: potency means the concentration at half of the fitted maximal effect
#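 Gelatin-coated wells received 300 freshly trypsinized female ES cells with a Peg3LacZ-Neo reporter on the maternal allele, then incubated 40 hours at 37C. BetaGlo was added for 5 minutes at room temperature before a single luminescence read.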
# Epigenetic mod: qHTS Assay for Epigenetic Modulators; mouse C127i GFP locus derepression, cytometry, 30 h; AID 597, 2007; Potency, µM (series often up to 46.1 µM), inactives show at the top dose GFP derepression (activation); 68,000 tested, 0.09% active; further: % of control where 0% means no effect
#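 Read-out is the number of GFP-positive cells, scored as fluorescent objects 20 to 120 um wide, reflecting derepression of a silenced CMV-GFP reporter in murine C127i cells after 30 h compound exposure at 37 C.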
# p53ts 39C tox: qHTS Screen for Compounds that Selectively Target Cancer Cells with p53 Mutations: Cytotoxicity of p53ts Cells at the Nonpermissive Temperature; H1299-p53A138V viability at 39C, ATP luminescence, 24 h; Potency, µM (doses to about 46.1 µM), for inactives: at the highest dose activity change, negative = cell killing, hits mostly cytotoxic; 130,000 tested, 1.5% active; AID 902, 2007; further: potency means the concentration at half of the fitted maximal effect; on the % scale 0 is the no-effect control and ±100 the full control effect; nearly all actives have a fitted effect of over 55% in size
# UbGFP stabilizer: Ubiquitin-GFP Assay | Ubiquitin-GFP reporter cells, proteasome inhibition, GFP fluorescence; response scale: untreated = 0%, 10 µM MG-132 = 100% | Potency, µM (titrated, usually from 45.9 µM), for inactives: top-dose activation (GFP accumulation), hits mostly activators | 67,000 tested, under 10 active | AID 526, 2006; active means well fitted activation curve with a large enough effect, not every such curve was filed as active; inconclusive means small, poorly fitted or top-dose-only effect, or another doubt; inactive means no such curve, though single readings can be large or run the other way; further: potency means the concentration at half of the fitted maximal effect
#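 Proteasome block read as GFP accumulation: ubiquitin(G76V)-GFP U2OS cells exposed to compound (2.9 nM–46 uM) for 4 hr at 37 C. Normalization used untreated cells as 0% and 10 uM MG-132 as 100%; concentration-response curves fitted.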
# p53ts 32C tox: qHTS Screen for Compounds that Selectively Target Cancer Cells with p53 Mutations: Cytotoxicity of p53ts Cells at the Permissive Temperature; H1299-p53A138V at 32C, ATP luminescence viability, 24 h; Potency, µM (highest dose often 46.1 µM), without a hit: top-dose activity change, negative = cytotoxicity, hits mostly cytotoxic; 130,000 tested, 0.93% active; AID 924, 2007;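 further: potency means the concentration at half of the fitted maximal effect; 0% = DMSO and -100% = full killing by reference compound; nearly all actives have a fitted effect of over 55% in size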
#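 Viability by ATPlite luminescence after 24 h compound treatment (up to 46 uM) at the permissive 32C. Cells are H1299 carrying p53 A138V. Scale runs from DMSO basal to 100 uM tamoxifen as full kill; AC50 from Hill fits.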
# An asterisk follows results filed as active; ? = inconclusive; · = no result shown; [ ] = remark or other dose. Rows were chosen to be rich in hits. Some 1.6% of all compounds tested hit in one or more screens of this group. Unless noted, the call rests on the fitted dose curve; in most records, active means well fitted curve in the direction sought with a large enough effect; inconclusive means small, poorly fitted or top-dose-only effect, or another doubt; inactive means no such curve, though single readings can be large; an effect the other way counts as inactive or inconclusive.
SMILES,HBB splice mod,Imprint erasure,Epigenetic mod,p53ts 39C tox,UbGFP stabilizer,p53ts 32C tox
CC(C)c1ccccc1S(=O)(=O)c1cc(N)c2ncccc2c1[N+](=O)[O-],-1%,-22%,·,3.2µM*,·,11%
COc1cccc2cc(C(=O)Nc3ccc(CC(=O)O)cc3)c(=O)oc12,·,-52%[10.9 µM],·,7.9µM*,·,5µM*
CC(C)Oc1ccc(C(=O)NCC(c2ccc(N(C)C)cc2)N2CCc3ccccc32)cc1 (stereo unspecified),·,4%[10.9 µM],·,-14%,·,7%
COc1ccc(F)cc1S(=O)(=O)Nc1ccc2c(c1)CCCN2C(=O)c1cccs1,·,-8%[10.9 µM],·,-12%,·,18%
COc1ccccc1-c1nc2cc3ccccc3cc2nc1-c1ccccc1OC,·,·,·,-8%,·,·
COc1ccc(-c2cc(C(=O)N3CCN(c4ccccn4)CC3)c3ccccc3n2)cc1,1%,-21%,0%,13µM*,-7%,13µM*
Cc1ccc(NC(=O)N2CCc3ccccc32)cc1,·,·,·,5µM*,·,4.5µM*
Cc1ccc(-n2c(=O)c3ccc(C(=O)NCc4ccco4)cc3n(CC(=O)Nc3ccc(C)c(F)c3)c2=O)cc1,·,-8%[10.9 µM],·,?,·,-1%
Cc1ccnc(NC(c2ccccc2F)c2ccc3cccnc3c2O)c1 (stereo unspecified),·,-10%[10.9 µM],·,?,·,-12%
Cc1ccc2c(c1)C(=O)[C@]1(O)CCN(c3ccccc3)C1=N2,?,-14%,·,-5%,·,4%
Cc1ccccc1NC(=O)Cn1c(=O)n(CCC(=O)N2CCc3ccccc3C2)c(=O)c2ccccc21,·,-6%[10.9 µM],·,2%,·,-1%
CCCN1CCN(c2ncnc3sc(C(=O)Nc4c(C)cc(C)cc4C)c(C)c23)CC1,·,-4%[10.9 µM],·,-19%,·,-6%
Cc1coc(NC(=O)CSc2nc(-c3ccncc3)cc(C(F)(F)F)c2C#N)n1,·,·,10µM*,12%,-2%,-6%
O=C(Nc1ccc(CN2CCOCC2)cc1)c1cc2ccccn2n1,0%,-88%,0%,6.3µM*,9%,5µM*
Cc1ccc(NC(=O)Cn2c(=O)n(-c3ccccc3)c(=O)c3ccc(C(=O)NCc4ccc5c(c4)OCO5)cc32)c(C)c1,·,-9%[10.9 µM],·,7.9µM*,·,?
COCCCNC(=O)c1sc2nc(C)c(C(=O)Nc3ccc(C)cc3C)c(-c3ccc(Cl)cc3)c2c1N,·,12%[10.9 µM],·,5%,·,-3%
CCOc1ccc(-c2oc3cc(Cl)ccc3c(=O)c2O)cc1OC,·,6%[10.9 µM],·,7.9µM*,·,-15%
CCOC(=O)c1cnc2ccc(Cl)cc2c1Nc1ccc(N2CCOCC2)cc1,·,-16%[10.9 µM],·,-19%,·,-27%
Cc1ccc(S(=O)(=O)c2nnn(CC(=O)Nc3ccccc3C)c2N)cc1,·,15%[10.9 µM],·,-1%,·,-7%
Clc1cccc(N2CCN(c3ncnc4c3nc3n4CCCCC3)CC2)c1,·,-22%[10.9 µM],·,13µM*,·,?
CCOC(=O)c1ccc2ncc(C(=O)OCC)c(NCCN(C)C)c2c1,1%,-6%,·,2%,-7%,-9%
COc1cc(-c2cc(C(=O)N3CCN(c4ccccn4)CC3)c3ccccc3n2)cc(OC)c1OC,-1%,-11%,1%,-9%,19%,14%
Cc1cc(NC(=O)c2cccs2)cc(-c2nc3cc(Cl)ccc3o2)c1O,·,-24%[10.9 µM],·,24%,·,-12%
COCCOC(=O)c1[nH]c2c(c1C)C(=O)C(C(=O)OC)C(C)C2 (stereo unspecified),-1%,-34%,3%,10µM*,-9%,16µM*
CC(=O)c1ccc(S(=O)(=O)N2CCn3cccc3C2c2ccccc2F)cc1 (stereo unspecified),·,-5%[10.9 µM],·,-17%,·,-2%
COc1cc(NC(=O)N2CCC(CN3CCOCC3)CC2)cc(OC)c1OC,·,·,·,·,·,-11%
O=C(Nc1ccc2c(c1)OCO2)c1cccs1,0%,-78%,-2%,?,0%,?
O=C(O)c1cc(-c2ccc3c(c2)OCO3)nc2ccccc12,1%,-47%,3%,?,2%,?

# Bioassay records as filed in PubChem BioAssay.
